Publication PMC6212790, “How bacterial xenogeneic silencer rok distinguishes foreign from self DNA in its resident genome”
The full ranking holds about 33,000 sequences; the median of “e-score” is about -0.038, and the highest 2% start at about 0.33. What follows is part of a selection rich in the highest values, with near analogues and random picks from the rest.

target: T1, GST-Rok-C97-191 (Bacillus subtilis subsp. subtilis str. …, UniProt O34857 97-191); assay: protein binding microarray; Rok is a gene silencer of Bacillus subtilis; high values mean tight binding; conditions: protein: recombinant; tags: GST (pTH5325, pDEST15-Magic modified); dsDNA, one strand shown
T1 sequence: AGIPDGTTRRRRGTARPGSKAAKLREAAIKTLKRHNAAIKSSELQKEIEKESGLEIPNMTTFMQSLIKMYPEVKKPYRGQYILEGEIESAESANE
Outline: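 Every oligonucleotide joins a 25-mer constant primer to a 35-mer variable part drawn from a de Bruijn sequence of order 10, so each non-palindromic 8-mer appears at least 32 times and each palindromic 8-mer 16 times. The preference for every 8-mer is reported as a unitless, rank-based enrichment score (E-score). This score spans 0.5 for the most favored 8-mer to −0.5 for the most disfavored.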

| Sequence | binding signal |
| --- | --- |
| CTTCTACC | 0.348 E-score |
| AAGCTGAT | -0.0275 E-score |
| AGTGGTAC | 0.202 E-score |
| AGTTCTAC | 0.386 E-score |
| AATTTACC | 0.345 E-score |
| AAGGAAGC | -0.125 E-score |
| GCTACTAA | 0.229 E-score |
| CGGATACC | 0.0204 E-score |
| AGAATTAC | 0.217 E-score |
| AATATAGA | 0.309 E-score |
| AGAACGCC | 0.0453 E-score |
| CCCGCTCC | -0.108 E-score |
| GATATAAC | 0.297 E-score |
| ACATAGAT | 0.33 E-score |
| AAAGTTTG | -0.0186 E-score |
| GAAGCGTC | -0.188 E-score |
| CGGTAAAA | 0.242 E-score |
| TATATTAA | 0.387 E-score |
| CTAGTTCC | 0.262 E-score |
| CTATGGTA | 0.211 E-score |
| TAGTTTAA | 0.345 E-score |
| AGTATCTC | 0.185 E-score |
| CCTTCAAC | -0.0251 E-score |
| AACATACA | 0.343 E-score |
| AGTGTACA | 0.141 E-score |

| Sequence | binding signal |
| --- | --- |
| CCTACCAC | 0.251 E-score |
| ACCTAAAA | 0.295 E-score |
| CAAAACTA | 0.401 E-score |
| GCGATGAA | -0.0177 E-score |
| GGTAGAGA | 0.173 E-score |
| CGTAGAAA | 0.338 E-score |
| ACTCAGGC | -0.123 E-score |
| CACATGTC | -0.0475 E-score |
| CCGTCGAA | 0.0267 E-score |
| AACACATG | 0.0194 E-score |
| CTAATTTA | 0.305 E-score |
| ATCTATTA | 0.353 E-score |
| CCGAGTCG | -0.148 E-score |
| AATGTAGA | 0.359 E-score |
| CTTTTTGC | -0.0956 E-score |
| ACGGGTAG | 0.0714 E-score |
| ATGCAAGC | -0.0317 E-score |
| ATCTACCG | 0.394 E-score |
| ATTATTCA | 0.199 E-score |
| CAGCTGCA | -0.0452 E-score |
| CGAGCCGA | -0.177 E-score |
| TAGTGGGA | 0.119 E-score |
| AAAATAGA | 0.271 E-score |
| ACCCACTG | -0.0641 E-score |
| ACTACGCA | -0.0187 E-score |

| Sequence | binding signal |
| --- | --- |
| ACTCTACT | 0.273 E-score |
| ATAGTTGA | 0.215 E-score |
| CAAAACAA | -0.0275 E-score |
| ATAGTAAC | 0.28 E-score |
| AACGCCAG | -0.0768 E-score |
| AGACAATA | 0.0922 E-score |
| GAATAAAA | 0.119 E-score |
| CAGGAGCA | -0.151 E-score |
| GCTAGTAA | 0.286 E-score |
| AACTAAAG | -0.0536 E-score |
| CAAGACTA | 0.186 E-score |
| ACCACCAT | -0.0276 E-score |
| GCGGACGA | -0.188 E-score |
| ATATATCA | 0.396 E-score |
| TTAAAAAA | -0.0566 E-score |
| TAATAGCA | 0.276 E-score |
| AATACAAA | 0.313 E-score |
| CTATAAGA | 0.156 E-score |
| CTATACCA | 0.201 E-score |
| CACGGAAG | 0.00148 E-score |
| ACAAAGTA | 0.275 E-score |
| CGTAGCTA | 0.289 E-score |
| CGCTACTA | 0.326 E-score |
| GAACGGGA | -0.108 E-score |
| GATTCTGC | 0.0425 E-score |

| Sequence | binding signal |
| --- | --- |
| ATTACTAG | 0.392 E-score |
| TAGTATAA | 0.413 E-score |
| ATACTATG | 0.254 E-score |
| ACTCAAGA | -0.0762 E-score |
| ACGTAGAT | 0.219 E-score |
| ATACTCTC | 0.0157 E-score |
| ATGGTAGC | 0.35 E-score |
| AAGATAAA | 0.314 E-score |
| AGATATAA | 0.282 E-score |
| CTACTAAG | 0.261 E-score |
| CCTAATTC | 0.115 E-score |
| ACGTGGCA | -0.0377 E-score |
| CGTAGAAG | 0.0648 E-score |
| CATACATG | 0.171 E-score |
| CCACTCTC | -0.129 E-score |
| CAGTCTAA | -0.037 E-score |
| ATGTACTA | 0.376 E-score |
| GATATATA | 0.358 E-score |
| TACTTGCA | 0.167 E-score |
| CAAAGAAC | 0.232 E-score |
| AGCAATTC | 0.115 E-score |
| AAAAACTA | 0.426 E-score |
| GAGATGAA | -0.0161 E-score |
| GGATTCTA | 0.293 E-score |
| GAGAAATA | 0.345 E-score |

| Sequence | binding signal |
| --- | --- |
| ACAAACTG | 0.0787 E-score |
| AGCTCTTA | 0.106 E-score |
| AACAGAGG | -0.0648 E-score |
| ATTTTCTG | -0.0553 E-score |
| AATATAAA | 0.361 E-score |
| GCGAATAC | 0.0221 E-score |
| TAACAATA | 0.292 E-score |
| ACGTACTC | 0.0226 E-score |
| CCTTTCTA | 0.108 E-score |
| CCATGTAC | 0.185 E-score |
| ATATTATG | 0.0424 E-score |
| CATGTTAC | 0.15 E-score |
| AATGGCGG | -0.112 E-score |
| TCTAGTAA | 0.265 E-score |
| TAATGGTA | 0.325 E-score |
| ACAAACTC | 0.00994 E-score |
| AATCAGAC | -0.0483 E-score |
| CCTAATGC | -0.154 E-score |
| GCAGAAAC | -0.0283 E-score |
| AACTACGA | 0.283 E-score |
| AAATTTGT | 0.33 E-score |
| CTGCAGGC | -0.199 E-score |
| GATATCCA | 0.0457 E-score |
| ACACCTGC | -0.197 E-score |
| ATACTACA | 0.388 E-score |

| Sequence | binding signal |
| --- | --- |
| GCACTTGA | -0.0251 E-score |
| AACTAAAA | 0.347 E-score |
| CTTTAGGC | -0.0933 E-score |
| CGATAAGA | 0.0724 E-score |
| TGCTACCA | 0.099 E-score |
| GAAATGTA | 0.329 E-score |
| ACACGTGT | 0.00499 E-score |
| ATCTACAG | 0.309 E-score |
| GGGCATAC | -0.0596 E-score |
| CCTCGCTC | -0.125 E-score |
| CTAAATAC | 0.287 E-score |
| AGATTAGC | 0.212 E-score |
| ATACCTAG | 0.253 E-score |
| TATATGGA | 0.343 E-score |
| AAAGTTCG | 0.0847 E-score |
| TAGCTACA | 0.353 E-score |
| TACATACA | 0.253 E-score |
| TACCTATA | 0.375 E-score |
| CAATTATA | 0.291 E-score |
| GAATGTAA | 0.173 E-score |
| CTCGGAGC | 0.0375 E-score |
| ATAGTACA | 0.347 E-score |
| AACTACGG | 0.19 E-score |
| GTTGTATA | 0.351 E-score |
| AGTAGCTA | 0.37 E-score |

| Sequence | binding signal |
| --- | --- |
| CAAACTCC | -0.063 E-score |
| AACCAGCA | 0.0878 E-score |
| ATATTACA | 0.304 E-score |
| ACAGGTTC | -0.0931 E-score |
| TAAATGTA | 0.399 E-score |
| AGGTAGAG | 0.118 E-score |
| AGCTCGCA | -0.0853 E-score |
| ATGTCGCC | -0.0714 E-score |
| CAGTAGTC | -0.151 E-score |
| CCTACTAG | 0.18 E-score |
| AATATCTA | 0.343 E-score |
| CTCGACGA | -0.162 E-score |
| ACCTCTCG | 0.00338 E-score |
| CAATTGTA | 0.251 E-score |
| GAATCGCC | 0.00133 E-score |
| CTACCTAA | 0.174 E-score |
| CTGTACCA | -0.0649 E-score |
| ACTAATTC | 0.373 E-score |
| AATGTAGC | 0.144 E-score |
| AAAGTAGG | 0.262 E-score |
| ATCTAAAC | 0.0603 E-score |
| GTATATAA | 0.285 E-score |
| CTATTATC | 0.211 E-score |
| GAGAGCTC | -0.123 E-score |
| TAGATAGA | 0.345 E-score |
